# Experimental data as given in PubChem BioAssay (NCI).
# About 83,000 compounds went through this panel and 20% of them were active in at least one assay; those are over-represented in the sample as a whole.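 Growth was measured after 48 h exposure to one concentration of compound in 96-well plates. Values under 10 count as active.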 The source made the active and inactive calls.
# System: MDA-MB-468 breast
# Assay: NCI-60 one-dose screen, 48 h (100 = growth as untreated, 0 = no growth, -100 = all killed)
# Conditions: 10 µM unless noted
row,Structure (SMILES),growth
1,COc1nc2ccc(C)cc2cc1/C=[N+](\[O-])c1ccccc1,79.3% (inactive)
2,COc1ccc(/C(C)=C(\c2ccc(Cl)cc2)c2ccc(OCCCN(C)C)cc2)cc1F,75.7% (inactive)
3,O=C(Cn1cccc(Nc2ccccc2)c1=O)Nc1ccccc1,95.1% (inactive)
4,Cc1cc(=O)oc2cc(OCCCOc3ccc(/C=C/C(=O)Nc4ccc(Br)cc4)cc3)ccc12,75.9% (inactive)
5,COC(=O)[C@]12CC[C@@H](C(/C=C/c3cccnc3)=N/O)[C@@H]1[C@H]1CC[C@@H]3[C@@]4(C)CC(=C/c5cccnc5)/C(=N/O)C(C)(C)[C@@H]4CC[C@@]3(C)[C@]1(C)CC2,13.1% (inactive)
6,O=C(NNC(=O)c1ccc(NC(=O)c2ccccn2)cc1)Nc1ccc2ccccc2c1,119% (inactive)
7,COc1ccc(-c2nn(-c3cccc(Cl)c3)cc2-c2nc(N)[nH]c(=O)c2C#N)cc1,73.9% (inactive)
8,NC(=NCCCOc1ccc(F)cc1)Nc1ccc(Cl)cc1,12.5% (inactive)
9,N=C(N)c1ccc(-c2ccc(-c3ccc(Cl)cc3Cl)s2)cc1F,-63.5% (active)
10,CCC(=C(c1ccc(OCCN2CCCC2)cc1)c1ccc(OCCN2CCCC2)cc1)c1ccc(Cl)cc1,-53.5% (active)
11,CCCCCCCCCCCC(c1ccccc1)N(C)C (stereo not given),95.4% (inactive)
12,COc1cc(NC(N)=NCCC(C)(C)c2ccc(C(F)(F)F)cc2)ncc1C#N,-39.1% (active)
13,O=C(CCc1nnc(-c2c(Cl)cccc2Cl)o1)c1nc2ccccc2[nH]1,-2.19% (active)
14,CCOc1c(C#N)c(Nc2ccc(S(N)(=O)=O)cc2)c(C#N)c2nnc(C)n12,105% (inactive)
15,CC[N+](CCCCCCCCCC[N+](CC)(c1ccccn1)c1ccccn1)(c1ccccn1)c1ccccn1,-1.91% (active)
16,CC(=O)Oc1cc(C)c(OC(C)=O)c(C)c1C,47.1% (inactive)
17,CCCCN1C(=O)c2cccc3c(-c4ccc5c(c4)ncn5C4CCCCC4)ccc(c23)C1=O,101% (inactive)
18,O=C(c1ccccc1)c1ccc(Oc2ccc([N+](=O)[O-])cc2[N+](=O)[O-])cc1,5.3% (active)
19,CCO/C=C1\SC(=S)N(c2cccc(O)c2)C1=O,87.6% (inactive)
20,O=CC(OC(=O)c1ccccc1)C(OC(=O)c1ccccc1)C(COC(c1ccccc1)(c1ccccc1)c1ccccc1)OC(=O)c1ccccc1 (stereo not given),74.6% (inactive)

row,Structure (SMILES),growth
1,COc1ccc2c3c(ccc2c1)C(=O)/C(=C\O)CC3,111% (inactive)
2,O=C(N/N=C/c1ccc(Cl)s1)c1[nH]c2ccc(Br)cc2c1-c1ccccc1,2.96% (active)
3,Cn1cc(-c2csc(-c3c[nH]c4ccc(F)cc34)n2)c2cccnc21,-22.7% (active)
4,CO[C@H]1C[C@@H]2CC[C@@H](C)[C@@](O)(O2)C(=O)C(=O)N2CCCC[C@H]2C(=O)O[C@H]([C@H](C)C[C@@H]2CC[C@@H](O)[C@H](OC)C2)CC(=O)[C@H](C)/C=C(\C)[C@@H](O)[C@@H](OC)C(=O)[C@H](C)C[C@H](C)\C=C/C=C/C=C/1C,1.57% (active)
5,O=S(=O)(Oc1ccc(Br)cc1)c1ccc(Cl)cc1,105% (inactive)
6,O=C1/C(=C/N2N=C(c3ccc4ccccc4c3)CC2c2ccccc2O)SC(=S)N1c1cccnc1 (stereo not given),7.52% (active)
7,Cc1[nH]c2ccc(F)cc2c1CCNC(=O)C1CCN(C(=O)c2ccccc2)C1 (stereo not given),86.8% [25 µM] (inactive)
8,CCCCCCCCCC(=O)Oc1ccc(/C(=C(/C)Cc2cccc(OC)c2)c2ccc(OCCN(C)C)cc2)cc1,103% (inactive)
9,O=c1c2cc(F)ccc2sc2c(NCCN3CCCC3)nc3ccccc3c12,65.8% (inactive)
10,CN(C)c1ccc(C(c2ccccc2)c2ccc(N(C)C)cc2)cc1,103% (inactive)
11,O=C1C(=O)c2ccc(Br)cc2-c2cc(Br)ccc21,0.713% (active)
12,N=C(c1ccccc1)N(Cc1ccccc1)Cc1ccccc1,98.2% (inactive)
13,COc1ccc(-c2nnc(SCC(=O)Nc3ccc(C(=O)/C=C/c4ccccc4)cc3)n2-c2ccccc2)cc1OC,94.8% (inactive)
14,COc1cc(/C=C/C(=O)/C=C/c2ccc(-n3ccnc3)cc2)ccc1O,37.8% (inactive)
15,O=C(Nc1ccc(Nc2ccncc2)cc1)c1ccc(Nc2ccnc3ccc([N+](=O)[O-])cc23)cc1,83.4% (inactive)
16,Cc1cc(C(=O)c2ccccc2)c(C)c2c1[nH]c1ccc(Cl)cc12,-7.26% (active)
17,CCOC(=O)c1c(C)nc2c(c1N)C(=O)C(=O)N2Cc1ccc(C(F)(F)F)cc1,77.8% (inactive)
18,O=[N+]([O-])c1ccc(NC(=S)NNC(=S)Nc2ccc(Br)cc2)cc1,82.5% (inactive)
19,COC(=O)c1cccc(NC2=CC(=O)C(C)=C(C)C2=O)c1,65.9% (inactive)
20,CCc1nc2ccc(Cc3ccc(C(=O)NO)cc3)cc2c(=O)n1CCc1ccccc1,-65.1% (active)
